High-throughput results deposited in PubChem BioAssay by National Center for Advancing Translational Sciences (NCATS).
VDR inhibitor – blocks the human vitamin D receptor. Potency, µM, for inactives: max response, negative = inhibition, most hits filed as inhibitors. actives 0.93% (n = 400,000). VDR-SRC2-3 peptide fluorescence polarization, 2 h. P11473
Target sequence (P11473 whole entry, looked up): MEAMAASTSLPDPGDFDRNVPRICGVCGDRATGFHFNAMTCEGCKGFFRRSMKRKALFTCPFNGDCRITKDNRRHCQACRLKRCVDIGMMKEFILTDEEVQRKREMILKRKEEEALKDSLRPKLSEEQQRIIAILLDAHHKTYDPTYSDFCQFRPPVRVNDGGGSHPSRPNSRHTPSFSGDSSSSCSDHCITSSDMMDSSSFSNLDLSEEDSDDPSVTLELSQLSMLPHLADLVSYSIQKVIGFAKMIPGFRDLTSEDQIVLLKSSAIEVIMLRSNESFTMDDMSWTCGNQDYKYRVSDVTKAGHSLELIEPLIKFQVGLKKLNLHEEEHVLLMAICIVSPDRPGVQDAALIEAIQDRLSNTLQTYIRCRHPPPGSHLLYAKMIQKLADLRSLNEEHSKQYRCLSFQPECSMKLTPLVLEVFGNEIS
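The screen uses fluorescence polarization to detect compounds that interfere with recruitment of the SRC2-3 coactivator peptide to VDR; plates are read after 2 h at room temperature.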
Tb PGK inh – blocks T. brucei phosphoglycerate kinase. Potency, µM (doses to about 57.5 µM), for the others: at the highest dose activity change, negative = inhibition, most hits filed as inhibitors. actives 0.043% (n = 380,000). P07378. AID 602233. PGK/GAPDH coupled, Kinase-Glo luminescence, 60 min; also: nearly all actives have a fitted effect of over 60% in size
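Recombinant glycosomal PGK reaction used 1,3-bisphosphoglycerate generated in-well by GAPDH (100nM final) in 100mM TEA pH 7.6, 5mM MgCl2, 0.01% Tween-20. After 60 minutes at room temperature, ATP was read by Kinase-Glo Plus luminescence end-point.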
Tb PFK block – blocks T. brucei phosphofructokinase | O15648 | Potency, µM (doses to about 57.5 µM), inactives show at the top dose activity, negative = inhibition, hits mostly inhibitors | actives 0.17% (n = 330,000) | T. brucei PFK, ADP-Glo luminescence | AID 485367;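 also: 0% = uninhibited 1x PFK enzyme wells and -100% = no-enzyme wells; nearly all actives have a fitted effect of over 60% in size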
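Compounds were pin-transferred as a titration series up to 57 uM into substrate buffer (0.5 mM F6P, 0.1 mM ATP, pH 8.0), then 1.25 nM PFK was added and reactions ran 45 min before ADP-Glo detection.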
GLS inhibitor – inhibitors of human glutaminase (GLS). GLS enzymatic activity, qHTS titration. Potency, µM (top dose mostly 45.5 µM), without a hit: at the highest dose activity change, negative = inhibition, actives largely listed as inhibitors. O94925. actives 0.21% (n = 410,000)
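Compounds were pin-transferred onto hKGA, after which L-glutamine (1 mM solution) and a detection mix of glutamate oxidase, HRP and Amplex Red were added. Initial and 30 min RT fluorescence reads were collected.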
Pin1 inh – blocks the human prolyl isomerase Pin1 | Q13526 | Pin1 FP peptide displacement, HiFluor488, 10 min | Potency, µM (titrated, usually from 115 µM), inactives show top-dose activity, negative = inhibition, most hits filed as inhibitors | actives 0.009% (n = 390,000) | AID 504891; active = well fitted inhibition curve with a large enough effect in the polarisation, with a control signal flat, not every such curve was filed as active; inconclusive = small, poorly fitted or top-dose-only effect, or effect the other way, or a change in a side signal; inactive = no such curve, though single readings can be large or run the other way; the % refers to the polarisation
Target sequence (Q13526 whole entry, looked up): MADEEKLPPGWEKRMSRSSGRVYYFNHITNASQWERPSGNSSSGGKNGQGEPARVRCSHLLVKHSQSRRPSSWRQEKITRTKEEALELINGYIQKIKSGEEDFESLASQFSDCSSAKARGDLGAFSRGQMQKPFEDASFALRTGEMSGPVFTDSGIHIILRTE
Numbers without * were called inactive; i = inactive; ? = inconclusive; . = not tested or not shown. Hits are enriched below; roughly 1.1% of the tested compounds scored in any of these assays. Unless noted, calls follow the shape of the dose curve; as a rule, active = well fitted curve in the direction sought with a large enough effect; inconclusive = small, poorly fitted or top-dose-only effect, or another doubt; inactive = no such curve, though single readings can be large; an effect the other way counts as inactive or inconclusive. Unless noted, % is scaled to controls: 0 for no effect and ±100 for the full control effect; potency is read from the fitted curve at half-maximal effect.

SMILES | VDR inhibitor | Tb PGK inh | Tb PFK block | GLS inhibitor | Pin1 inh
Cn1c(N2CCCCC2)nc2c1c(=O)n(Cc1cccc(Br)c1)c(=O)n2C | 2% | -9% | 3% | -8% | -5%
CCOc1cc(/C=C2/C(=O)ON=C2C)ccc1OCc1ccccc1F | -83% | -4% | 0% | -1% | -10%
O=C(OCc1ccccc1)N1CCCCC1c1c(Cl)cccc1Br (stereo unspecified) | . | . | . | -5% | .
O=C(NCC(c1ccco1)S(=O)(=O)c1cccs1)c1ccc(F)c(F)c1 (stereo unspecified) | 14% | 2% | . | 3% | -4%
Cc1ccc2c(c1)c(CC(NC(=O)c1ccccc1Oc1ccccc1)C(=O)O)cn2C(=O)OCc1ccccc1 (stereo unspecified) | 32µM* | . | . | . | .
N#CC1C(=O)c2ccccc2C1c1ccccc1 (stereo unspecified) | 45µM* | -5% | . | 33% | -1%
Cc1nn(-c2ccccc2)c(Cl)c1/C=N/Nc1ccc(Cl)c(C(=O)O)c1 | -11% | -4% | 3% | 16µM* | 0%
C/C=C/c1ccc(OCC(=O)O)c(OC)c1 | 11% | -7% | 0% | 44% | -2%
O=C1C=CC2=C3c4cc(O)c(O)cc4C[C@]3(O)COC2=C1 | 11µM* | . | . | . | .
COC(=O)N1CCC2(CC1)CCN(c1ncccn1)CC2 | 0% | . | . | . | .
O=c1c2sccc2n(Cc2cc(=O)n3cc(Cl)ccc3n2)c(=O)n1-c1ccccc1 | 6% | -13% | . | 5% | 1%
CCc1nnc(NC(=O)CSCc2cc(=O)n3nc(C)sc3n2)s1 | ? | i | 0% | ? | -5%
Cc1nn(-c2ccccc2)c(OC(=O)C(C)(C)C)c1Sc1ccccc1 | 79µM* | -1% | . | 2% | 0%
C=Cc1c(C)/c2[n-]/c1=C\c1[n-]c(c(CC)c1C)/C=c1\[n-]c3c(c1C)C(=O)C(C(=O)[O-])C=3c1[n-]c(c(C)c1CCC(=O)[O-])\C=2.[Cu].[Na+].[Na+] (stereo unspecified) | 32µM* | . | . | -128% | .
Cc1sc(NC(=O)CCS(=O)(=O)c2ccccc2)c(C#N)c1C | 89µM* | -1% | -22% | -2% | -3%
Cc1cccc(C)c1-n1c(C)cc(/C=C2\NC(=O)NC2=O)c1C | -7% | -8% | 7% | -1% | 18%
CC12CCC(=O)N1C(C(=O)NNC(=O)COc1cccc(C(F)(F)F)c1)CS2 (stereo unspecified) | -16% | -10% | -2% | -3% | -2%
Cc1ccc(-c2cc[n+](Cc3ccccc3)cc2)cc1 | ? | 9% | -8% | ? | 0%
NCCC(=O)N[C@H](Cc1cnc[nH]1)C(=O)O | 3% | . | . | . | .
COCc1cc(=O)n2[nH]c(N)nc2n1 | -2% | 2% | -2% | 8.9µM* | 6%
O=C(c1csnn1)N1CCC2(CCCN(Cc3ccccc3)C2)CC1 | 2% | . | . | . | .
Cc1ccc(S(=O)(=O)c2c(C)cc(C)nc2Cl)cc1 | -22% | 9% | -7% | 11µM* | 0%
Cc1nn(-c2ccccc2)c(OC(=O)C(C)C)c1Sc1ccccc1 | 71µM* | i | . | 5% | 1%
O=C(O)c1cc(N=Nc2ccc(-c3ccc(N=Nc4ccc(O)c(C(=O)O)c4)cc3)cc2)ccc1O | 13µM* | . | . | . | .
COc1cc2c(ccc3cc(OC)c(OC)c(O)c32)cc1O | 6% | 11µM* | ? | 7.9µM* | ?
SMILES | VDR inhibitor | Tb PGK inh | Tb PFK block | GLS inhibitor | Pin1 inh
CC(=O)O/N=C1\C(=O)N(Cc2ccc(C)cc2)c2ccccc21 | ? | i | -1% | 44% | -6%
C=C(C(=O)c1ccccc1)C(C)CC(=O)c1ccccc1 (stereo unspecified) | 79µM* | -12% | 5% | 4% | 0%
Cc1ccc2c(c1)sc[n+]2Cc1ccccc1 | 25µM* | -1% | 8% | 25% | 6%
CSc1nnc(NC(=O)c2cc(=O)c3cc(C)c(C)cc3o2)s1 | 13% | -2% | . | 10% | -4%
CCCCC(=O)Nc1ccc(C2C(=O)c3ccccc3C2=O)cc1 | 20% | -8% | . | 18µM* | -4%
COc1ccc(C(=O)N2CCC3(CCCN(c4cccc(-c5ccccc5)c4)C3)CC2)cc1 | -20% | . | . | . | .
CN(Cc1ccco1)c1ccnc(-c2ccoc2)n1 | 45µM* | . | . | . | .
CC(C)[C@H](NC(=O)OC(C)(C)C)c1nnc(S(=O)(=O)Cc2c(F)cccc2Cl)o1 | ? | -3% | -2% | 11% | 1%
Cc1ccc(C)c(S(=O)(=O)c2c(C)cc(C)nc2Cl)c1 | 0% | 11% | 4% | 3% | 1%
COc1cccc(Cn2c(=O)n(CCc3ccccc3)c(=O)c3c2c2cc(OC)ccc2n3C)c1 | 5% | -3% | . | 4% | 1%
COc1ccc(S(=O)(=O)N2CCC[C@H]2C(=O)N2CCC[C@H]2C(=O)N(C)Cc2ccccc2)cc1C | . | . | . | -5% | .
O=C(COC(=O)c1cc(NS(=O)(=O)c2cccs2)ccc1O)Nc1ccc(F)c(F)c1F | 7% | -5% | -12% | 13µM* | -1%
c1ccc(CNc2ncnc3ccc(-c4ccoc4)cc23)cc1 | 25µM* | . | . | . | .
CCCOc1ccc(C(=O)CCN2CCCCC2)cc1 | 40µM* | -5% | -7% | 21% | -2%
COc1ccccc1C(=O)NCCC(=O)Nc1nc2ccccc2[nH]1 | -9% | 5% | -16% | 11% | 4%
Cc1nn(-c2ccccc2)c(Cl)c1/C=N/Nc1ccc(S(=O)(=O)Nc2ccccc2C(=O)O)cc1[N+](=O)[O-] | 79µM* | ? | 6% | 1% | .
CC1(C(=O)NS(=O)(=O)c2ccccc2OC(F)(F)F)CCN1C(=O)Cc1ccccc1 (stereo unspecified) | . | . | . | 3% | .
O=C(CSC1=NCCS1)NCc1ccco1 | 20µM* | -9% | -5% | ? | 2%
CN(C)CCCNS(=O)(=O)c1ccc(NC2CCCCCC2)c([N+](=O)[O-])c1 | -17% | -6% | 1% | -6% | 2%
Cc1ccc2c(C)nc(Nc3nc(CSc4nnc(C)s4)cc(=O)[nH]3)nc2c1 | 5% | -7% | -3% | -9% | 3%
COc1ccc(/C=C(\NC(=O)c2ccccc2)C(=O)NC2CCCCC2)cc1 | -6% | 2% | . | -14% | 4%
COCC(=O)N1CCC2(CCCN(c3cccc(-c4ccccc4)c3)C2)CC1 | 50µM* | . | . | . | .
CCOC(=O)c1c(NC(=O)c2ccncc2)sc(C)c1C | 3% | -3% | -6% | -11% | 0%
COc1cc(/C=C/C(=O)OCC(=O)NCC(=O)Nc2cccc(C)c2C)ccc1OC(F)F | 3% | -5% | -6% | -7% | 7%
Clc1ccc(-c2nn3c(C4COc5ccccc5O4)nnc3s2)cc1 (stereo unspecified) | 79µM* | -1% | -2% | ? | 1%
CCOc1ccc(C2NC(=O)c3sc(=S)n(-c4ccccc4)c3N2)cc1 (stereo unspecified) | ? | -9% | 6% | -30% | -9%
CC(C)c1ccc(C(=O)CSc2ncn[nH]2)cc1 | 79µM* | . | -29% | -2% | -6%
COc1cc(CNc2ccc(N3CCCC3)cc2)cc(Cl)c1OC | 5.6µM* | 10% | 3% | ? | 2%
